Bioassay records as filed in PubChem.
Shown are actives, neighbours in structure and some others; about 4.5% of the full set was active somewhere.
PfHsp90 set2 = inhibits growth of yeast expressing Plasmodium falciparum Hsp90 | inhibition, % at 9.4 µM | S. cerevisiae expressing PfHsp90, BacTiter-Glo ATP, 48 h; yeast lacking PDR1 and PDR3 efflux regulators | hit rate 0.32% among 310,000;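 active = every replicate shows inhibition above about 80%, whatever the replicate mean, limit read from the data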;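 also: 0% = DMSO neutral controls and 100% = 20 µM radicicol positive controls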
NLRP3 yeast inh = NALP3 inhibition in yeast; AID 2825; Yeast reconstituted NLRP3/ASC/caspase-1, beta-gal luminescence, 24 h; hit rate 0.39% among 330,000; inhibition, % at 10 µM;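 active = inhibition of 50% or more; inactive = inhibition below 50%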;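 also: plate controls were induced DMSO wells for no effect and uninduced yeast grown without galactose for full effect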
tim23-1 inh = tim23-1 yeast growth inhibition | S. cerevisiae tim23-1 growth, BacTiter-Glo luminescence, 24 h | inhibition, % at 20 µM | hit rate 1.3% among 330,000;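 active = growth inhibition of the mutant yeast at or above 50%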;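 also: temperature-sensitive mutant grown at 25 °C; plate controls were DMSO-treated mutant yeast for no effect and medium wells lacking yeast for full effect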
TIM10 inh = inhibits growth of TIM10 yeast strain. inhibition, % at 10 µM. AID 463195. S. cerevisiae TIM10 strain growth, BacTiter-Glo luminescence, 24 h. hit rate 1.4% among 330,000;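 active = inhibition of 40% or more at the single tested concentration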;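 also: wild-type TIM10 isogenic control strain grown at permissive 25 °C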
tim10-1 inh = tim10-1 yeast growth inhibition | S. cerevisiae tim10-1 ts strain growth, BacTiter-Glo, 24 h | inhibition, % at 20 µM | hit rate 2.2% among 330,000 | AID 463190;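 active = inhibition of at least 40%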;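 also: mutant grown at 25 °C; 0% = DMSO wells with yeast and 100% = wells holding no yeast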
SKKanGAS inh = inhibitors of SKKanGAS S. pyogenes growth in kanamycin (SK-promoter or general growth effect) | BacTiter-Glo, 6 h | inhibition, % at 7.5 µM | hit rate 1.3% among 300,000 | AID 1662;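 active = mean replicate score, as percent of positive control median, at least 50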;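 also: strain carries kanamycin resistance gene driven by streptokinase promoter and grows in 40 µg/ml kanamycin; loss of luminescence reflects streptokinase promoter inhibition or plain growth inhibition; 0% = median of DMSO wells and 100% = positive control at its reference dose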
NALP3 yeast conf = NALP3 inhibition confirmation in yeast; AID 435006; shares compounds with NLRP3 yeast inh; inhibition, % at 10 µM; hit rate 81% among 1,300; yeast expressing human NALP3, luminescence; in the data active = inhibition above about 48%
Casp1 ASC ctr = counter-screen for NALP3 inhibitors: yeast caspase-1-ASC; shares compounds with NLRP3 yeast inh; yeast expressing Caspase-1-ASC, luminescence counter screen; inhibition, % at 10 µM; hit rate 66% among 1,000; AID 488784
NALP3 retest = confirmation retest of NALP3 inhibitors in yeast | shares compounds with NLRP3 yeast inh | yeast expressing human NALP3, luminescence read-out | inhibition, % at 10 µM | hit rate 53% among 1,000 | AID 488794
tim10-1 conf = confirmation of tim10-1 mutant yeast growth inhibitors. shares compounds with tim10-1 inh. S. cerevisiae tim10-1 ts strain growth, BacTiter-Glo, 24 h. inhibition, % at 20 µM. hit rate 56% among 7,400;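 active = inhibition of yeast growth at or above a set limit in either of two repeat tests at 20 µM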;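 also: tim10-1 mutant grown at permissive 25 °C to find synthetic lethal compounds; 0% = DMSO yeast wells and 100% = medium wells without yeast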
TIM10 conf = TIM10 yeast growth inhibition, confirmed; AID 463215; hit rate 63% among 4,600; S. cerevisiae tim10 strain growth, BacTiter-Glo luminescence, 24 h; shares compounds with TIM10 inh; inhibition, % at 10 µM;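 active = inhibition of yeast growth at or above a set limit in either of two replicates at 10 µM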;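 also: this counterscreen used the strain with wild-type TIM10; 0% = yeast with DMSO and 100% = medium wells lacking yeast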
tim23-1 conf = tim23-1 yeast growth inhibition, confirmed. AID 463218. shares compounds with tim23-1 inh. S. cerevisiae tim23-1 growth, BacTiter-Glo luminescence, 24 h. inhibition, % at 20 µM. hit rate 83% among 4,400;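 active = inhibition above about 39% in either of two replicate wells at 20 µM, limit read from the data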;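 also: temperature-sensitive tim23-1 mutant grown at 25 °C; 0% = DMSO wells with yeast and 100% = medium wells without yeast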
Active calls of the source: *. Rule as the data show it, unless noted: active = inhibition above about 50%; inactive = the rest.

What do the screens show for `CCCCc1cc(O)c(CCCC)c(O)c1`?
PfHsp90 set2: 7.8; NLRP3 yeast inh: 51.4*; tim23-1 inh: 53.3*; TIM10 inh: -3.3; tim10-1 inh: 34.9; SKKanGAS inh: 14.5; NALP3 yeast conf: 61.9*; Casp1 ASC ctr: 34.1; NALP3 retest: 49.8; tim23-1 conf: 41.5*

What do the screens show for `CCc1ccc(C(CNC(=O)c2ccc3c(=O)n(-c4ccccc4F)c(=S)[nH]c3c2)N(C)C)cc1` (stereo not given)?
PfHsp90 set2: -14.0; NLRP3 yeast inh: 26.2; tim23-1 inh: 1.9; TIM10 inh: 1.4; tim10-1 inh: 13.7; SKKanGAS inh: 5.6

How did CC(C)Oc1ccc(C(=O)/C=C2/C(=O)Nc3ccccc32)cc1 do in these assays?
PfHsp90 set2: 106.7*; NLRP3 yeast inh: 64.8*; tim23-1 inh: 88.0*; TIM10 inh: 75.8*; tim10-1 inh: 68.9*; SKKanGAS inh: 12.1; NALP3 yeast conf: 76.3*; Casp1 ASC ctr: 85.6*; NALP3 retest: 63.6*; tim10-1 conf: 75.8*; TIM10 conf: 69.0*; tim23-1 conf: 85.0*

What do the screens show for `S=C(NCCc1ccccc1)Nc1ccccc1Cl`?
PfHsp90 set2: 8.5; NLRP3 yeast inh: 29.9; tim23-1 inh: 40.7; TIM10 inh: 1.8; tim10-1 inh: 25.6; SKKanGAS inh: -6.3

How did Oc1c(I)cc(Cl)c2cccnc12 do in these assays?
PfHsp90 set2: 110.6*; NLRP3 yeast inh: 59.0*; tim23-1 inh: 70.2*; TIM10 inh: 56.2*; tim10-1 inh: 66.9*; SKKanGAS inh: 99.6*; NALP3 yeast conf: 68.2*; Casp1 ASC ctr: 71.7*; NALP3 retest: 78.5*; tim10-1 conf: 56.5*; TIM10 conf: 70.2*; tim23-1 conf: 73.2*

How did Cc1cc(C2C(=O)c3ccccc3C2=O)c(C)c(C)c1C do in these assays?
PfHsp90 set2: 4.0; NLRP3 yeast inh: 27.3; tim23-1 inh: 26.5; TIM10 inh: 11.5; tim10-1 inh: 5.8; SKKanGAS inh: 5.4

What do the screens show for `O=C(Oc1cc(=O)oc2c1c(=O)n1c3c(cccc23)CC1)c1ccccc1`?
PfHsp90 set2: 21.7; NLRP3 yeast inh: 64.3*; tim23-1 inh: 57.5*; TIM10 inh: 41.2*; tim10-1 inh: 11.7; SKKanGAS inh: 9.6; NALP3 yeast conf: 76.5*; Casp1 ASC ctr: 56.3*; NALP3 retest: 62.6*; TIM10 conf: 28.8; tim23-1 conf: 66.5*

Results for O=[N+]([O-])c1ccc(O)c2ncccc12 ?
PfHsp90 set2: 109.2*; NLRP3 yeast inh: 82.9*; tim23-1 inh: 62.2*; TIM10 inh: -1.1; tim10-1 inh: 20.5; SKKanGAS inh: 43.9; NALP3 yeast conf: 91.6*; Casp1 ASC ctr: 98.7*; NALP3 retest: 98.2*; tim23-1 conf: 34.8

Results for CCOC(=O)C1CCN(S(=O)(=O)c2cccc(-c3cn4ccccc4n3)c2)CC1 ?
PfHsp90 set2: -6.2; NLRP3 yeast inh: 10.8; tim23-1 inh: 21.1; TIM10 inh: 27.1; tim10-1 inh: 15.2; SKKanGAS inh: -3.5

How did Cc1ccc(Sc2ccc(NC(=O)CCl)cc2)cc1C do in these assays?
PfHsp90 set2: -10.4; NLRP3 yeast inh: 66.4*; tim23-1 inh: 66.2*; TIM10 inh: 40.2*; tim10-1 inh: 49.5*; SKKanGAS inh: 10.7; NALP3 yeast conf: 76.4*; Casp1 ASC ctr: 61.9*; NALP3 retest: 66.2*; tim10-1 conf: 52.0*; TIM10 conf: 38.9*; tim23-1 conf: 75.5*

How did CCCn1c(=O)c(C(=O)NCCc2ccccc2)c(O)c2ccccc21 do in these assays?
PfHsp90 set2: 9.8; NLRP3 yeast inh: 10.9; tim23-1 inh: 39.9; TIM10 inh: 3.3; tim10-1 inh: -3.2; SKKanGAS inh: 8.7

Results for Cc1ccc(C)c(Sc2ccc(NC(=O)CCl)cc2)c1 ?
NLRP3 yeast inh: 81.1*; tim23-1 inh: 73.5*; TIM10 inh: 51.0*; tim10-1 inh: 57.0*; SKKanGAS inh: 7.9; NALP3 yeast conf: 81.2*; Casp1 ASC ctr: 87.8*; NALP3 retest: 73.8*; tim10-1 conf: 55.2*; TIM10 conf: 35.7*; tim23-1 conf: 48.8*

Results for Nc1nc2sc3c(c2c(=O)s1)CCCC3 ?
PfHsp90 set2: -93.0; NLRP3 yeast inh: 70.6*; tim23-1 inh: 73.2*; TIM10 inh: 44.0*; tim10-1 inh: 54.0*; SKKanGAS inh: -0.3; NALP3 yeast conf: 83.0*; Casp1 ASC ctr: 69.9*; NALP3 retest: 80.0*; tim10-1 conf: 25.2; TIM10 conf: 33.0*; tim23-1 conf: 51.6*

What do the screens show for `O=C(Nc1nnc(SCCC2OCCO2)s1)C1CC(=O)N(c2ccccc2)C1` (stereo not given)?
PfHsp90 set2: -3.6; NLRP3 yeast inh: 0.3; tim23-1 inh: -3.0; TIM10 inh: 0.0; tim10-1 inh: 3.3; SKKanGAS inh: 26.5

How did CNC(=S)N/N=C/c1cc(Br)cc(Br)c1O do in these assays?
PfHsp90 set2: 23.7; NLRP3 yeast inh: 63.8*; tim23-1 inh: 58.4*; TIM10 inh: 35.5; tim10-1 inh: 24.6; SKKanGAS inh: 35.0; NALP3 yeast conf: 34.3; tim23-1 conf: 53.9*

Results for CCN(CC)C(=O)Oc1ccc(Cl)c2cccnc12 ?
PfHsp90 set2: -6.8; NLRP3 yeast inh: 14.2; tim23-1 inh: -1.8; TIM10 inh: -14.4; tim10-1 inh: -0.7; SKKanGAS inh: -13.0

Results for Cc1cc2nc3ccc(N(C)C)cc3nc2cc1N ?
PfHsp90 set2: 9.9; NLRP3 yeast inh: 13.9; tim23-1 inh: 50.3*; TIM10 inh: 70.4*; tim10-1 inh: 45.8*; SKKanGAS inh: 12.2; tim10-1 conf: 57.7*; TIM10 conf: 72.8*; tim23-1 conf: 40.7*

What do the screens show for `COc1ccc(/C=C/C(=O)Oc2ccc(C)c(C)c2)cc1OC`?
PfHsp90 set2: -0.6; NLRP3 yeast inh: 13.8; tim23-1 inh: 16.5; TIM10 inh: 8.4; tim10-1 inh: 26.7; SKKanGAS inh: -0.6

How did COc1c2c(nc3occc13)C(CC=C(C)C)(OC)C(O)CC2 (stereo not given) do in these assays?
PfHsp90 set2: -4.3; NLRP3 yeast inh: 7.2; tim23-1 inh: 21.7; TIM10 inh: 34.2; tim10-1 inh: 24.8; SKKanGAS inh: 13.2
